Bioassay records from PubChem.
This is a sample that favours compounds with a hit; in the whole collection about 7.5% have one here.
B2AR arrestin = qHTS assay of beta-arrestin-biased ligands of beta2-adrenergic receptor. hit rate 0.02% among 330,000. beta-arrestin recruitment to beta2AR, cell-based reporter. Potency, µM (series often up to 46.1 µM), for inactives: at the top dose activation, hits mostly activators. AID 492947, 2010. Beta-2 adrenergic receptor (Homo sapiens), P07550;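 also: potency is read from the fitted curve at half-maximal effect; 0% = DMSO controls and full agonism = EC100 isoproterenol or metaproterenol; nearly all actives have a fitted effect of over 65% in size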
RORgamma inh = qHTS for inhibitors of ROR gamma transcriptional activity; Nuclear receptor ROR-gamma (Mus musculus), P51450; Drosophila S2 Gal4-RORgamma UAS-luciferase reporter, 20 h; Potency, µM (top dose mostly 53.6 µM), for the others: at the top dose activity change, negative = inhibition, hits mostly inhibitors; hit rate 5.4% among 310,000; also: potency is read from the fitted curve at half-maximal effect; nearly all actives have a fitted effect of over 60% in size
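Using a luciferase readout, inhibitors were identified by reduced reporter activity in Drosophila cells coexpressing a copper-inducible Gal4–ROR gamma fusion and UAS-driven Photinus luciferase, incubated 20 hr after 700 uM copper sulfate.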
ELG1 repair inh = qHTS screen for small molecules that inhibit ELG1-dependent DNA repair in human embryonic kidney (HEK293T) cells expressing luciferase-tagged ELG1 | HEK293T ELG1-luciferase reporter, luminescence, 16 h; DNA damage induced by 5-fluorouridine | Potency, µM (series often up to 46.1 µM), without a hit: at the highest dose activity change, negative = inhibition, usual class: inhibitors | AID 504467, 2011 | hit rate 2.3% among 330,000; also: potency is read from the fitted curve at half-maximal effect; nearly all actives have a fitted effect of over 55% in size
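Luminescence from the luciferase reporter, measured 30 min after ONE-Glo reagent at room temperature, was the read-out. Beforehand, 2,000 cells per well were exposed for 16 hr at 37 °C to 5-fluorouridine together with compound or vehicle.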
TSHR antag = Antagonists of the Thyroid Stimulating Hormone Receptor: HTS campaign. Thyrotropin receptor (Homo sapiens), P16473. TSHR-expressing cells, TSH-stimulated cAMP HTRF, 2 h; stronger effect = lower value. activity change, negative = inhibition, % at 11.5 µM. hit rate 0.2% among 330,000;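 active = activity change below a set negative limit, meaning inhibition stronger than a set level, cut at about -70% in these data; inconclusive = activity change between two set negative limits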
Target sequence (P16473 whole entry, looked up): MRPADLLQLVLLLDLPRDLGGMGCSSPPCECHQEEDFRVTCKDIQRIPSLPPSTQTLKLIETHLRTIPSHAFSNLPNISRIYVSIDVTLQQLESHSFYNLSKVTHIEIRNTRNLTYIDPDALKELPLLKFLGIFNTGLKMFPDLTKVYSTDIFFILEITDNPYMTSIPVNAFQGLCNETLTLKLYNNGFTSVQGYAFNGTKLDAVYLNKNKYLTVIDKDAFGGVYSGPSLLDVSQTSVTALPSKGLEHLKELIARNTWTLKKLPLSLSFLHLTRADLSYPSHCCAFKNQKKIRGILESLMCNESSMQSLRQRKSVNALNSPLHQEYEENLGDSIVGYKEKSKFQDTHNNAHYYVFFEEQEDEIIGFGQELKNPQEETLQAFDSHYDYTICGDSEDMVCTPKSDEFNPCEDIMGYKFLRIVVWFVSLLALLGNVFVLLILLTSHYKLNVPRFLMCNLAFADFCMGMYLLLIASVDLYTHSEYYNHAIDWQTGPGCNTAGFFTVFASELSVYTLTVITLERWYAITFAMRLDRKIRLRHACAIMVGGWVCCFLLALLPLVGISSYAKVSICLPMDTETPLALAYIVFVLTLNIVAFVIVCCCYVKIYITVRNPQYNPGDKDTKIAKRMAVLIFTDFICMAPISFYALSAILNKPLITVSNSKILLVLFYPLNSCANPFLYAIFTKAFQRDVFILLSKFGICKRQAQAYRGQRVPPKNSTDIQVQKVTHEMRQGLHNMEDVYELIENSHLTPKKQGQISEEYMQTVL
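Antagonism was scored as loss of TSH-driven cAMP in TSHR cells, stimulated with 4nM TSH (EC80) for 2 hours at 37 deg C and detected by homogeneous HTRF competition immunoassay.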
VP16 counter = VP16 counterscreen qHTS for inhibitors of ROR gamma transcriptional activity; hit rate 3.5% among 310,000; Potency, µM (doses to about 53.6 µM), for the others: at the highest dose activity, negative = inhibition, hits mostly inhibitors; Drosophila S2 Gal4-VP16 UAS-luciferase, luminescence, 20 h;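 also: Gal4-VP16 expression switched on by copper sulfate through the metallothionein promoter; potency is read from the fitted curve at half-maximal effect; nearly all actives have a fitted effect of over 50% in size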
* = called active by the depositor; ? = inconclusive; nt = no result shown; [ ] = dose if it differs, or a comment. Unless noted, calls follow the shape of the dose curve; as a rule, active = well fitted curve in the direction sought with a large enough effect; inconclusive = small, poorly fitted or top-dose-only effect, or another doubt; inactive = no such curve, though single readings can be large; an effect the other way counts as inactive or inconclusive. Unless noted, % is scaled to controls: 0 for no effect and ±100 for the full control effect.

SMILES	B2AR arrestin	RORgamma inh	ELG1 repair inh	TSHR antag	VP16 counter
Cc1ccc(C)c(C(C)NC(=S)NC2CCCCC2)c1 (stereo not given)	0%	2.5µM*	-9%	-3	5.6µM*
Nc1ccc(C(=O)N/N=C2\CCCc3c2[nH]c2ccccc32)cc1	0%	?	17%	-6	?
CCn1c(=NC(=O)CS(=O)(=O)c2ccc(F)cc2)sc2cccc(OC)c21	0%	nt	-15%	0	nt
c1ccc2c(C3=NNC(=NC4CC4)SC3)c[nH]c2c1	-1%	10µM*	?	0	10µM*
Clc1ccccc1-c1nc(NCc2cccnc2)c2ccccc2n1	nt	-31%	nt	nt	-1%
O=C(NC1=NCCS1)c1csc2ccccc12	3%	7.9µM*	?	15	?
C=C(C)C(=O)OCC1CN2C(CCC(C)C2c2ccc(Br)cc2)C(=O)O1 (stereo not given)	nt	2%[10 µM]	nt	nt	-8%[10 µM]
Cc1cccc(-c2nn(C(=S)Nc3ccccc3)cc2-c2ccnc3ccccc23)n1	nt	?	nt	nt	-23%
O=C1N=C(N2CCOCC2)S/C1=C1\C(=O)N(Cc2ccccc2)c2ccccc21	0%	?	?	10	19%
COc1cc(OC)c2cc(C(=O)N/N=C/c3ccccc3O)[nH]c2c1	0%	6.3µM*	-15%	-8	5.6µM*
C=CC[C@@H]1/C=C(\C)C[C@H](C)C[C@H](OC)[C@H]2O[C@@](O)(C(=O)C(=O)N3CCCC[C@H]3C(=O)O[C@H](/C(C)=C/[C@@H]3CC[C@@H](O)[C@H](OC)C3)[C@H](C)[C@@H](O)CC1=O)[C@H](C)C[C@@H]2OC	nt	?	nt	nt	-6%
Fc1ccccc1COc1ccccc1/C=N/Nc1nc(N2CCCC2)nc(N2CCCC2)n1	-1%	6.3µM*	?	6	13µM*
CNC(=S)N/N=C/c1cn(Cc2ccc(F)cc2)c2ccccc12	0%	0.89µM*	0%	2	1.1µM*
O=C(Nc1nnc(-c2ccncc2)o1)C1CCCCC1	-1%	10µM*	7%	1	?
Cc1ccc2c(CC(=O)NNC(=O)c3ccccc3O)coc2c1	0%	nt	0%	0	nt
Cc1ccccc1N=Nc1c(C)[nH]n(-c2ccccc2)c1=O	0%	-14%	6%	-3	-9%
CC(C)c1ccc(NC(=O)NC2CC3CCC(C2)N3Cc2cccs2)cc1 (stereo not given)	-1%	-3%	12%	-5	-8%
COc1ccc(/C=N/Nc2ncc(-c3ccccc3)cn2)c(OC)c1	-1%	?	-2%	-6	?
COc1ccc(NC(=O)CN(C)C(=O)c2ccccc2Sc2ncnc3sc(C)c(C)c23)cc1	-1%	nt	16µM*	7	nt
COc1cc(NC(=S)N2c3ccccc3CC2C)cc(OC)c1 (stereo not given)	0%	8.9µM*	-15%	-4	18µM*
O=C(N/N=C/c1ccc([N+](=O)[O-])s1)c1ccncc1	0%	4.5µM*	?	-6	4.5µM*
Cc1ccc(C)c(NC(=S)NNC(=O)c2csc3c2CCCC3)c1	0%	?	-10%	3	-26%
CCCCn1c(N)c(N(CCOC)C(=O)CSCc2ccc(C)cc2)c(=O)[nH]c1=O	0%	nt	1%	-1	nt
COc1cccc(/C=N/Nc2cc(N3CCOCC3)ncn2)c1O	0%	11µM*	12µM*	18	11µM*
CCc1ccc(-c2cc(C)no2)cc1S(=O)(=O)N1CCN(c2ccccc2)CC1	0%	-2%	-25%	-35	-6%
SMILES	B2AR arrestin	RORgamma inh	ELG1 repair inh	TSHR antag	VP16 counter
O=C(O)c1ccc(N/N=C/c2ccc(OC(=O)c3cccc(Cl)c3)cc2)cc1	0%	?	?	-40	0.35µM*
COc1ccc(OC)c(-c2csc(NC(=O)c3ccc(F)cc3)n2)c1	0%	11µM*	?	?	10µM*
CCC1=NN(C(=O)c2cccnc2)C(O)(C(F)(F)F)C1 (stereo not given)	0%	11µM*	-1%	2	?
Cc1cc(N(C)C)nc(Nc2ccccc2)n1	0%	nt	15µM*	1	nt
CCCCN(C(=S)SC)C1CCS(=O)(=O)C1 (stereo not given)	-1%	5%	2%	-9	-4%
COc1ccc(N2CCN(C(=O)CSc3nc4c(c(=O)n(C)c(=O)n4C)n3C(C)C)CC2)cc1	-1%	34%	21µM*	-6	2%
CC1Sc2ccc(S(=O)(=O)CCC(=O)N3CCN(c4cccc(Cl)c4)CC3)cc2NC1=O (stereo not given)	-1%	24%	13µM*	-17	?
CC(=O)c1cccc(NC(=O)c2ccoc2C)c1	0%	13%	8%	-5	8%
COC(=O)/C(=C1/Oc2ccc(C(C)(C)C)cc2S1)C(F)(F)F	0%	14%	?	1	-15%
CC(C)N(C(=O)CN1CCC(c2nc3ccccc3[nH]2)CC1)C(C)C	-1%	-12%	5%	3	-6%
COc1ccccc1CN1CCC2(CC1)CCN(C(=O)c1ccncc1)CC2	nt	-31%	nt	nt	6%
COC(=O)c1ccccc1NC(=O)c1cn(-c2ccc(C)c(C)c2)c(=O)c2ccccc12	0%	41%	9.2µM*	6	2%
COCCCNC(=S)NC(=O)c1ccc(C)cc1	4%	13µM*	?	1	?
CC(C)(C)OC(=O)N1CCNc2ccccc2C1	0%	4µM*	14%	0	?
CCOc1ccccc1Nc1nnc(SCc2nnc(-c3cc(OC)c(OC)c(OC)c3)o2)s1	0%	30%	5.8µM*	-14	?
O=C1c2ccc3c4c(ccc(c24)C(=O)N1c1cccc(O)c1)C(=O)N(c1cccc(O)c1)C3=O	0%	?	6.5µM*	3	?
Cc1ccc(CNC(=O)[C@@H]2C[C@H]2[C@@H](NP(=O)(c2ccccc2)c2ccccc2)c2ccccc2)o1	nt	22%	nt	nt	-8%
COc1cc(NC(=O)c2cccc(NC3=NC4CS(=O)(=O)CC4S3)c2)cc(OC)c1OC (stereo not given)	-1%	-19%	0%	28	2%
CCCc1cc(C(=O)NNC(=S)NCC)c2ccccc2n1	-1%	-40%	-1%	23	?
CC1=CC2=C(OC1N(C)C)c1cccc3cccc(c13)C2=O (stereo not given)	0%	8.9µM*	8%	30	?
COC(=O)c1cc(C(=O)Nc2nc3ccccc3[nH]2)cc([N+](=O)[O-])c1	0%	1.4µM*	-27%	-16	-24%
Cc1ccccc1N(C(=O)CS(=O)CC(=O)Nc1ccc(F)cc1)C(C)C(=O)NC(C)(C)C (stereo not given)	0%	20%	-3%	9	5%
CCn1nc(NC(=O)c2ccccc2)c2cc3cccc(C)c3nc21	-1%	-8%	7.3µM*	-10	3%
CC(=O)Nc1ccc(/C=C/C(=O)c2ccc3c(c2)OCCO3)cc1	3%	?	8%	-3	-17%
O=C(NCCC[N+]1=CC=N[C@H]1c1ccccc1)N1CCCc2nc(-c3ccc(Br)cc3)ccc21	nt	2%[10 µM]	nt	nt	-8%[10 µM]
CCN(CC)P(=O)(Nc1cccc(C(F)(F)F)c1)c1ccc(N(C)C)cc1NC(=O)c1ccco1 (stereo not given)	0%	41%	21µM*	8	-11%
O=C(c1ccco1)N1CCC2(CCCN(Cc3ccccc3)C2)CC1	nt	0%	nt	nt	-17%
CCCCN(CC)CCNC(=O)Cn1cc2c(n1)-c1c(oc(C(=O)N3CCCC3)c1C)CC2	5%	16µM*	9%	5	?
